Results from PubChem BioAssay AID1053119 (Broad Institute, 2014).
Entries with a potency or affinity are not part of this list. Results filed as inconclusive are left out. Active and inactive are the calls of the source.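 The calls were made as follows: active = signal loss from cell killing with fitted potency at or below twice the top valid dose; inconclusive = flat drop of 30 to 70%, or unreliable curve fit; inactive = opposite direction, flat within 30%, or weaker potency.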

Test: viability loss in A549 lung cancer cells – cell-based, cherry-picks, 26 µM top dose, cytotoxicity control, dose response (AID 1053119);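 also: 0% = neutral control wells and -100% = 10 µM mitoxantrone wells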
Conditions: CellTiter-Glo ATP luminescence, 72 h; series mostly up to 26 µM; activity change, negative = cytotoxicity: at the top concentration

**Q.** With `S=C(NCC1CCCO1)Nc1ccc(Cl)cc1Cl` (centres undefined) as the compound, how does the “activity change, negative = cytotoxicity” value read?
**A.** -10.4% (inactive)

**Q.** Which “activity change, negative = cytotoxicity” value does the source give for `O=C(Nc1ccccc1F)N1C[C@@H]2[C@H](c3ccccc31)[C@H](CO)N2C(=O)C1CCOCC1` here?
**A.** 8.24% [at 23.5 µM] (inactive)

**Q.** For `CCCCOc1ccc(C(C)NC(=O)C2CCCN(S(=O)(=O)CCC)C2)cc1` (centres undefined), which “activity change, negative = cytotoxicity” value is on record?
**A.** 5.52% (inactive)

**Q.** Which “activity change, negative = cytotoxicity” value does the source give for `CSc1ccccc1C(=O)C1CCCN(C(=O)CCc2cccnc2)C1` (centres undefined) here?
**A.** -5.79% (inactive)

**Q.** Which “activity change, negative = cytotoxicity” value does the source give for `Cc1ccc(N(CC(=O)NCc2ccco2)S(=O)(=O)c2ccccc2)cc1` here?
**A.** -5.49% (inactive)

**Q.** Which “activity change, negative = cytotoxicity” value does the source give for `C[C@@H]1CN([C@@H](C)CO)C(=O)c2cc(-c3ccccc3)cnc2O[C@@H]1CN(C)Cc1ccccc1` here?
**A.** -4.5% (inactive)

**Q.** For `Cc1ccccc1S(=O)(=O)N1CC[C@H]2[C@H](CO)Nc3ccc(-c4ccc(C#N)cc4)cc3[C@H]21`, which “activity change, negative = cytotoxicity” value is on record?
**A.** -6.96% (inactive)

**Q.** Which “activity change, negative = cytotoxicity” value does the source give for `COc1cccc(S(=O)(=O)N2CC[C@@H]3[C@H]2c2cc(-c4ccc(C#N)cc4)ccc2N[C@@H]3CO)c1` here?
**A.** -10.4% [at 23.5 µM] (inactive)

**Q.** For `COC(=O)C[C@@H]1CC[C@H]2[C@H](COc3ccc(NC(=O)Cc4cccs4)cc3C(=O)N2C)O1`, which “activity change, negative = cytotoxicity” value is on record?
**A.** 1.35% [at 23.5 µM] (inactive)

**Q.** For `O=C(CC1Nc2ccccc2NC1=O)Nc1ccc2c(c1)OCO2` (centres undefined), which “activity change, negative = cytotoxicity” value is on record?
**A.** -10.1% (inactive)

**Q.** For `Cc1ccc(CS(=O)Cc2ccc(C(=O)NC3CCCC(C)C3C)o2)cc1` (centres undefined), which “activity change, negative = cytotoxicity” value is on record?
**A.** 6.25% (inactive)

**Q.** For `O=C(c1cccnc1)N1C[C@H]2[C@@H](c3ccccc31)[C@@H](CO)N2CC1CCCC1`, which “activity change, negative = cytotoxicity” value is on record?
**A.** -16.2% (inactive)

**Q.** For `O=S(=O)(c1cccc(F)c1)N1CC[C@H]2[C@H](CO)Nc3ccc(-c4cccc(F)c4)cc3[C@H]21`, which “activity change, negative = cytotoxicity” value is on record?
**A.** -1.9% (inactive)

**Q.** For `CCC(C)(C)NC(=O)C(OC(=O)c1ccco1)c1ccccc1OC` (centres undefined), which “activity change, negative = cytotoxicity” value is on record?
**A.** -3.54% (inactive)

**Q.** With `CCOC(=O)C1=C(C)Nc2nc3ccccc3n2C1c1ccncc1` (centres undefined) as the compound, how does the “activity change, negative = cytotoxicity” value read?
**A.** -8.08% (inactive)

**Q.** Which “activity change, negative = cytotoxicity” value does the source give for `COc1cccc(-c2ccc3c(c2)[C@H]2[C@H](CCN2S(=O)(=O)c2cccc(OC)c2)[C@@H](CO)N3)c1` here?
**A.** -4.15% (inactive)

**Q.** For `COCC(=O)Nc1ccc2c(c1)C(=O)N(C)[C@H]1CC[C@@H](CC(=O)NCc3ccccc3Cl)O[C@H]1CO2`, which “activity change, negative = cytotoxicity” value is on record?
**A.** -4.72% (inactive)

**Q.** Which “activity change, negative = cytotoxicity” value does the source give for `O=C(Nc1cc(Sc2nc3ccccc3s2)cc([N+](=O)[O-])c1)c1ccccc1F` here?
**A.** -8.23% (inactive)

**Q.** For `COc1ccc([N+](=O)[O-])cc1NS(=O)(=O)c1ccc(C(=O)N2CCCC2)cc1`, which “activity change, negative = cytotoxicity” value is on record?
**A.** -5.09% (inactive)

**Q.** With `Cc1ccc(S(=O)(=O)N2CC3(C)CN(S(=O)(=O)c4ccc(C)cc4)CC(C)(C2)C3=O)cc1` as the compound, how does the “activity change, negative = cytotoxicity” value read?
**A.** -4.34% (inactive)

**Q.** For `Cc1c(NC(=O)c2ccc3nsnc3c2)cccc1[N+](=O)[O-]`, which “activity change, negative = cytotoxicity” value is on record?
**A.** -0.314% (inactive)

**Q.** With `C[C@@H]1CN([C@@H](C)CO)C(=O)c2cc(NC(=O)CCCN(C)C)ccc2O[C@@H]1CN(C)Cc1ccc(-c2ccccc2)cc1` as the compound, how does the “activity change, negative = cytotoxicity” value read?
**A.** -1.88% [at 23.5 µM] (inactive)

**Q.** With `COc1cccc(-c2ccc3c(c2)[C@@H]2[C@@H](CCN2S(=O)(=O)c2cccc(OC)c2)[C@H](CO)N3)c1` as the compound, how does the “activity change, negative = cytotoxicity” value read?
**A.** -8.83% (inactive)

**Q.** With `O=S(=O)(c1ccccc1F)N1CC[C@@H]2[C@@H](CO)Nc3ccc(-c4cccc(F)c4)cc3[C@@H]21` as the compound, how does the “activity change, negative = cytotoxicity” value read?
**A.** -9.85% (inactive)
